Test results taken from the supplement of paper PMC10338343.
± gives the standard deviation.

These sequences were tested on MILI (PIWIL2) piRISC loaded with L1MC piRNA (26 nt) (assay: pre-steady-state target cleavage rate (min^-1); guide: L1MC piRNA 5'p-UAACUAAAUACUAUGCAAGCUGUAGG; MIWI and MILI are mouse PIWI proteins and EfPiwi is from a freshwater sponge; tags in brackets are library labels; higher = faster piRNA-guided slicing of the target). Details: auxiliary factor: 500 nM mouse GTSF1.
Procedure, shortened: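 With or without 500 nM GTSF1 partner protein, 1 nM active affinity-purified piRISC carrying one synthetic guide was mixed with 0.1 nM transcribed, DNA-blocked target RNA library in HEPES–potassium acetate buffer at 33 °C for 0–8 or 0–960 min. Uncleaved targets were sequenced and normalised to depth and to weakly complementary targets, three trials were pooled, and k3 was capped at 0.0001 min^-1. The pre-steady-state cleavage rate came from a burst-and-steady-state fit.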

| Sequence | pre-steady-state target cleavage rate |
| --- | --- |
| UCCUGGAUGUCGUAGCAUAGUAUUUAGUAA | 0.0538 ± 0.01 |
| UCCUCCUACAGCAAGCAUAGUAUUUUCAAA | 0.111 ± 0.025 |
| UCCUGGAUGUCCUUGCAUAGUAUUUUCAAA | 0.023 ± 0.0094 |
| UCCUGGUACAGCUUGCAUAGUAUUAUGAAA | 0.00782 ± 0.0056 |
| UCCUGGAUGUCCUUGCAUAGUAUUGAGUUA | 0.0563 ± 0.019 |
| UCCUGGAUGAGCUUGCUUAGAAUUUAGUUA | 0.0121 ± 0.0047 |
| UCCUGGAUGUGCUUGGAUAGUAUUUAGAUA | 0.00891 ± 0.0052 |
| UCCUCCUACAGCAAGCAUAGUAUUUAGUAA | 0.238 ± 0.02 |
| UCCUGGAUCAGCUUCCAUAGUAAUUAGUUA | 0.00494 ± 0.004 |
| UCCUCCUACAGCUUGCAUAGUAUUUAGCUUA | 0.253 ± 0.075 |
| UCCUGGAUGUCCUUGCAUUGAAUUUAGUUA | 0.00493 ± 0.0046 |
| UCCUGGAUGUCCUAGCAUAGUAUUUACUUA | 0.0287 ± 0.0091 |
| UCCUGGAUGAGCUUGCAUAUAUUUAGUUA | 0.00951 ± 0.0043 |
| UCCUCCUACAGCUUGCAUAGAAAUUAGUUA | 0.0406 ± 0.0085 |
| UCCUCCUACAGGUUGCAUAGUAUUUUCAAA | 0.0497 ± 0.013 |
| UCCUGGAUGUGCUUGCAUAGAAUUUAGUUA | 0.0203 ± 0.0071 |

| Sequence | pre-steady-state target cleavage rate |
| --- | --- |
| UCCUGGAUGUCCUUGCAUACUAUUAAGUUA | 0.0099 ± 0.0049 |
| UCCUGGUACACGAUGCAUAGUAUUUACAAA | 0.00826 ± 0.0057 |
| UCCUGGAUGUCGAUGCAUAGUAUUUAGGUA | 0.0275 ± 0.011 |
| UCCUGGAUGAGCUUGCAUAGUAUUAUGUUA | 0.172 ± 0.036 |
| UCCUGGAUCACCUUGCAUAGAAUUUAGUUA | 0.017 ± 0.0097 |
| UCCUGGUACAGCUUGCAUCAGUAUUUAGUUA | 0.0101 ± 0.0042 |
| UCCUGGUACAGCUUGCAUAGUUAAUAGAAA | 0.00845 ± 0.0048 |
| UCCUCCUACAGCUUGCAUAGUAAAUACAAA | 0.0608 ± 0.018 |
| UCCUGGAUGUCGAAGCAUAGUAUUCUAGUUA | 0.0193 ± 0.0065 |
| UCCUGGAACAGCUUGCAUAGUUUUAAGUUA | 0.0465 ± 0.009 |
| UCCUGGAUGUCCUUGCAUACUAUUUUGUUA | 0.00525 ± 0.0044 |
| UCCUGGAACAGCUUGCAAAGAAUUUAGUUA | 0.102 ± 0.037 |
| UCCUGGAUCUGCUUGCAUAGUAUUUAGAAA | 0.0794 ± 0.019 |
| UCCUGGAUGUCGAUGCAUAGUAUGUAGUUA | 0.0337 ± 0.0087 |
| UCCUGGAUGUCCUACCAUAGUAUUUAGUAA | 0.021 ± 0.0077 |

Same assay, conditions: auxiliary factor: none (no GTSF1)

| Sequence | pre-steady-state target cleavage rate |
| --- | --- |
| UCCUGGAUGUCGAACGUAUCUAAUUAGUUA | < 0.0001 |
| UCCUGGAUGUCGAACCAUCAGUAUUUAGUUA | < 0.0001 |
| UCCUGGAUCAGCUUGCAUAGGUAUUUAGUUA | 0.00357 ± 0.0027 |
| UCCUGGUACAGCUUGCAUAGCUAUUUAGUUA | 0.0041 ± 0.004 |
| UCCUGGAUGUCGAACCAAAGUAUUUAGAUA | < 0.0001 |
| UCCUGGAUGUCGAACGUUAGUAUUUACAAA | < 0.0001 |
| UCCUGGAUGUCGAAGCAUGUAUUUAGUUA | < 0.0001 |
| UCCUGGAUGUCGAACGAAAGUAUUUUGUUA | < 0.0001 |
